Measurements as given in PubChem BioAssay AID1159580 (chemical genetic matrix, 2015).
Hit rate of the full screen: of about 5,500 compounds, about 2,000 (36%) were called active. Another 18% or so got no clear call; they are omitted. Cut-off read from the data, not from the text of the source: active = normalized growth mostly below about 0.91 (no sharp cut-off); inconclusive = no clear call, values can overlap the other calls; inactive = mostly above about 0.92. This is one part of the list.

Assay: chemical genetic growth profiling, strain panel (AID 1159580);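 note: tested at 20 µM; growth read once vehicle control cultures reached saturation at 30 °C; 1 = growth at the plate median or of vehicle wells; lower values mean less growth of the strain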
Details: S. cerevisiae deletion strains, growth OD

Measured: normalized growth

CCN(CC)C(=O)N[C@@H]1C=C2c3cccc4[nH]cc(c34)C[C@H]2N(C)C1
inactive: locus YAL040C, strain CLN3, hits give low values 1.08 | locus YCL061C, strain MRC1 (second series), hits give low values 1 | locus YDR363W, strain ESC2, hits give low values 0.989 | locus YER002W, strain NOP16, hits give low values 1 | locus YGR078C, strain PAC10, hits give low values 0.985 | locus YJR075W, strain HOC1, hits give low values 0.983 | locus YMR263W, strain SAP30, hits give low values 0.991 | locus YNL153C, strain GIM3, hits give low values 1.02 | locus YNL175C, strain NOP13, hits give low values 1.01 | locus YNL197C, strain WHI3, hits give low values 1 | locus YNL224C, strain SQS1, hits give low values 0.997 | locus YNL322C, strain KRE1, hits give low values 0.997 | locus YOR083W, strain WHI5 (second series), hits give low values 0.992
